According to PubChem BioAssay (Tox21):
Values joined by “and” are separate entries in the source; they are usually repeats but may differ in a detail not shown here. Equal values may be shown once. Results filed as inconclusive are left out. Entries that show only a call come without a potency. Some structures have more than one record in an assay (separate samples or runs), and their calls can disagree. Active and inactive are the calls of the source. Unless noted, calls come from the whole dose curve.

Legend:
[1] = Nuclear factor erythroid 2-related factor 2/antioxidant responsive element (Nrf2/ARE) small molecule agonists: luciferase reporter gene qHTS assay in human keratinocytes (AID 1919969); note: nearly all actives have a fitted effect of over 35% in size
[2] = target: Gonadotropin-releasing hormone receptor (Homo sapiens) (UniProt P30968); assay: Human gonadotropin-releasing hormone receptor (GnRHR) small molecule agonists, calcium flux assay in GnRHR-HEK293 cells (AID 1920063); note: nearly all actives have a fitted effect of over 35% in size
Procedure, shortened: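 Stable human GnRHR HEK293 line. 18 h plating, then calcium dye for 1 h at 37 C. Agonist-mode compound addition from DMSO stocks; fluorescence monitored 3 min.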

[3] = target: KiSS-1 receptor (Homo sapiens) (UniProt Q969F8); assay: Human kisspeptin (KISS1R) small molecule agonists, calcium flux assay in KISS1R-HEK293 cells (AID 1920064; active = well fitted activation curve with a large enough effect in the repeat runs)
Procedure, shortened: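 After overnight (18 h) culture at 37 C/5% CO2, human KISS1R-HEK293 cells received calcium dye for 1 h, then test compound; emission at 540 nm (excitation 480 nm) was tracked for 3 min.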

[4] = G protein-coupled receptor (GPCR) small molecule agonists, calcium flux assay: HEK293 wild type cell line counter screen (AID 1920065)
Procedure, shortened: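 Following 18 h incubation at 37 C/5% CO2, plates got calcium dye for 1 h; compounds, ATP or DMSO were then pinned in and fluorescence followed kinetically (480/540 nm).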

[5] = p53 small molecule agonists, cell-based qHTS assay with human liver microsomes (AID 1963577);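 note: p53 response element beta-lactamase reporter cells with liver microsomes plus NADPH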
Procedure, shortened: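 With metabolic activation: human liver microsomes (0.5 mg/mL final) plus NADPH (0.5 mg/mL final) added alongside compounds to p53RE-bla cells; 16 h 37 C exposure; beta-lactamase read by LiveBLAzer fluorescence.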

[6] = p53 small molecule agonists, cell-based qHTS assay with rat liver microsomes (AID 1963578)
Procedure, shortened: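 Metabolic activation by rat liver microsomes and NADPH, each 0.5 mg/mL final, added right after compounds to p53RE-bla reporter cells (4,000/well, plated 5 h earlier). 16 h at 37 C, then LiveBLAzer substrate for 2 h at room temperature in the dark; fluorescence read-out.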

[7] = p53 small molecule agonists, cell-based qHTS assay with human liver microsomes: qHTS cell viability counter screen (AID 1963579); note: nearly all actives have a fitted effect of over 45% in size; note: potency is the fitted concentration of half-maximal effect
Procedure, shortened: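 Metabolic activation used human liver microsomes and NADPH, both 0.5 mg/mL final, over 16 hours at 37 C on p53RE-bla cells (4,000/well). Cytotoxicity measured by CellTiter-Glo luminescence, 30 min at room temperature.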

[8] = p53 small molecule agonists, cell-based qHTS assay with rat liver microsomes: qHTS cell viability counter screen (AID 1963580); note: nearly all actives have a fitted effect of over 45% in size; note: potency is the fitted concentration of half-maximal effect
Procedure, shortened: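 Cytotoxicity counter screen: intracellular ATP measured by CellTiter-Glo luminescence in the same wells as the beta-lactamase reporter read, on HCT-116 p53RE-bla cells exposed 16 h at 37 C to compounds with rat liver microsomes and NADPH, each 0.5 mg/mL final.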

[9] = p53 small molecule agonists, cell-based qHTS assay (AID 1963582; active = well fitted activation curve with a large enough effect in the signal ratio in the repeat runs, not every such curve was filed as active; the % refers to the signal ratio)
Procedure, shortened: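 Measured: fluorescence from cleaved LiveBLAzer substrate. System: p53RE-bla cells, 16 h compound treatment at 37 C, 2 h substrate step at room temperature.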

[10] = target: 5-hydroxytryptamine receptor 2A (Homo sapiens) (UniProt P28223); assay: 5-hydroxytryptamine receptor 2A (HTR2A) small molecule antagonists, cell-based qHTS assay (AID 1963586); note: nearly all actives have a fitted effect of over 45% in size
Procedure, shortened: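 CHO cells stably expressing human HTR2A were plated for 18 h at 37 C, then loaded with calcium dye for 1 h. Compounds were preincubated 5 min at room temperature before DOI (4 nM solution) was added. Kinetic fluorescence was read for 3 min.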

[11] = target: 5-hydroxytryptamine receptor 2A (Homo sapiens) (UniProt P28223); assay: 5-hydroxytryptamine receptor 2A (HTR2A) small molecule agonists, cell-based qHTS assay (AID 1963587); note: nearly all actives have a fitted effect of over 30% in size; note: potency is the fitted concentration of half-maximal effect
Procedure, shortened: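 CHO cells stably expressing human HTR2A, plated 18 h, loaded with calcium dye 1 h at 37 C. Agonist mode: compounds added and intracellular calcium fluorescence recorded kinetically for 2 min at 1 sec intervals.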

[12] = target: Muscarinic acetylcholine receptor M1 (Homo sapiens) (UniProt P11229); assay: Cholinergic receptor muscarinic 1 (CHRM1) small molecule antagonists, cell-based qHTS assay (AID 1963588); note: nearly all actives have a fitted effect of over 40% in size; note: potency is the fitted concentration of half-maximal effect
Procedure, shortened: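 Compounds were tested at 15 concentrations in three independent runs. Dye-loaded CHRM1-CHO cells were exposed 5 min at room temperature before stimulation by acetylcholine added at 50nM. Intracellular calcium was read kinetically on FDSS for 3 min.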

[13] = target: Muscarinic acetylcholine receptor M1 (Homo sapiens) (UniProt P11229); assay: Cholinergic receptor muscarinic 1 (CHRM1) small molecule agonists, cell-based qHTS assay (AID 1963589); note: nearly all actives have a fitted effect of over 35% in size
Procedure, shortened: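 Kinetic fluorescence (1 s intervals) of calcium-sensitive dye in human M1 CHO cells after compound addition; cells pre-incubated 18 h at 37 C/5% CO2 and dye-loaded 1 h.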

[14] = cAMP Responsive Elements (CRE) small molecule agonists, cell-based qHTS assay (AID 1963590)
Procedure, shortened: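 Test agents in DMSO were incubated 3 h at 37 C/5% CO2 with CRE-bla HEK 293T cells seeded 18 h earlier; LiveBLAzer B/G FRET substrate was added and read after 2 h at room temperature.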

[15] = cAMP Responsive Elements (CRE) small molecule antagonists, cell-based qHTS assay (AID 1963591; active = well fitted inhibition curve with a large enough effect in the signal ratio in the repeat runs, not every such curve was filed as active; the % refers to the signal ratio; note: potency is the fitted concentration of half-maximal effect)
Procedure, shortened: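 Reporter line CRE-bla HEK 293T in dialyzed-FBS DMEM; cells preincubated 18 h, treated 3 h with compound plus NKH477 (0.25 uM final); LiveBLAzer FRET, 2 h RT.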

[16] = target: Beta-2 adrenergic receptor (Homo sapiens) (UniProt P07550); assay: Adrenergic beta2 receptor (ADRB2) small molecule antagonists, cell-based qHTS assay (AID 1963592); note: series mostly up to about 92 µM; nearly all actives have a fitted effect of over 50% in size
Procedure, shortened: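 Assay format: CHO-ADRB2 cells, 18-20hr seeding at 37C/5% CO2, then compound plus 1nM isoproterenol agonist mix for 0.5hr RT. Homogeneous time-resolved fluorescence cAMP detection after 1hr, expressed as 665/615 nm ratio.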

[17] = target: Beta-2 adrenergic receptor (Homo sapiens) (UniProt P07550); assay: Adrenergic beta2 receptor (ADRB2) small molecule agonists, cell-based qHTS assay (AID 1963593);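 note: CHO cells stably overexpressing human ADRB2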
Procedure, shortened: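 CHO cells stably over-expressing ADRB2 were plated overnight at 37C, then dosed with compounds plus a stimulation mix containing 100uM IBMX and 25uM Ro-20-1724 for 0.5hr at room temperature. cAMP was measured by HTRF competition, 1hr.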

[18] = target: D(2) dopamine receptor (Homo sapiens) (UniProt P14416); assay: Dopamine D2 receptor (DRD2) small molecule agonists, cell-based qHTS assay (AID 1963594); note: nearly all actives have a fitted effect of over 35% in size
Procedure, shortened: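 HEK293 cells stably expressing human DRD2, pre-treated with PDE inhibitor Ro20-1724 (0.1 mM final) and compound 10 min at room temperature, then stimulated with NKH477 (200nM […]) for 30 min. cAMP read by HTRF (665/620 nm).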

[19] = target: D(2) dopamine receptor (Homo sapiens) (UniProt P14416); assay: Dopamine D2 receptor (DRD2) small molecule antagonists, cell-based qHTS assay (AID 1963595; active = well fitted inhibition curve with a large enough effect in the signal ratio in the repeat runs, with a control signal flat; the % refers to the signal ratio)
Procedure, shortened: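 Readout: HTRF cAMP, cAMP-d2 competing with cellular cAMP for anti-cAMP cryptate, read after 1 h. Cells: DRD2-HEK293. Conditions: 0.1 mM Ro20-1724, 12 nM quinpirole, 200 nM NKH477, 30 min RT.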

[20] = p53 small molecule agonists, cell-based qHTS assay: qHTS cell viability counter screen (AID 1963581); note: nearly all actives have a fitted effect of over 45% in size; note: potency is the fitted concentration of half-maximal effect
Procedure, shortened: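 qHTS counter screen: 16 h compound exposure at 37 C of p53RE-bla HCT-116 cells (4,000 per well, seeded 5 h prior), cell viability by ATP luminescence.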

Gonadotropin-releasing hormone receptor (Homo sapiens), sequence (P30968 whole entry, looked up): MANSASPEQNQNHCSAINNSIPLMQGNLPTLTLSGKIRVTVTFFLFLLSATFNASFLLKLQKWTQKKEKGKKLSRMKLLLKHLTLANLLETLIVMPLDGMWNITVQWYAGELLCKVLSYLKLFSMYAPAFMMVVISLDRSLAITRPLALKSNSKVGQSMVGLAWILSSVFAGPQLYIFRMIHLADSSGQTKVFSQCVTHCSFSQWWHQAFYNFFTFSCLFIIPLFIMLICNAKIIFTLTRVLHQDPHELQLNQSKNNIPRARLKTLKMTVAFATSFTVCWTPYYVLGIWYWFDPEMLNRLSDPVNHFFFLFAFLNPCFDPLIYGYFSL
Muscarinic acetylcholine receptor M1 (Homo sapiens), sequence (P11229 whole entry, looked up): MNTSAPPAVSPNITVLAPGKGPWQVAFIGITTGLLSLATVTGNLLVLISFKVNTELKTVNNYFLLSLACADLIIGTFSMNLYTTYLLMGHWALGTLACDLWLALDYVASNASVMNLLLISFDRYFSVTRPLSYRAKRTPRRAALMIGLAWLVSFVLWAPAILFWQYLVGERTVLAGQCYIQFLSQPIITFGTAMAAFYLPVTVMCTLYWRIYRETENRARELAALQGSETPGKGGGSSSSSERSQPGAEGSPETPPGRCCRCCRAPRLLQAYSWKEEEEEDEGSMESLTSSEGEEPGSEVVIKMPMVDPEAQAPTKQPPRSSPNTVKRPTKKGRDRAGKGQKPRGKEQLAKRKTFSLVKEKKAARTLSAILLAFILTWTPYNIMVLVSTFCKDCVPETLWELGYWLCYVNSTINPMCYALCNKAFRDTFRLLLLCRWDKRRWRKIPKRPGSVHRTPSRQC
Beta-2 adrenergic receptor (Homo sapiens), sequence (P07550 whole entry, looked up): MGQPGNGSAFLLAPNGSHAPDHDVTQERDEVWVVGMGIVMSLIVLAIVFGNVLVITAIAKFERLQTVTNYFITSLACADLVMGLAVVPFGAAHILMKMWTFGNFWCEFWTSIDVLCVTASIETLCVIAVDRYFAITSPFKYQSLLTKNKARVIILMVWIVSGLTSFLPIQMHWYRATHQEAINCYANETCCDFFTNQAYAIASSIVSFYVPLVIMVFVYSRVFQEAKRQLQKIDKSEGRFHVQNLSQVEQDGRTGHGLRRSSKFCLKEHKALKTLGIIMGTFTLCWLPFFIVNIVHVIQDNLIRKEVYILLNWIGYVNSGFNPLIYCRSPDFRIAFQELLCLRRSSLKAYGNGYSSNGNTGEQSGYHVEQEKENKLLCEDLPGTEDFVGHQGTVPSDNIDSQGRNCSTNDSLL
5-hydroxytryptamine receptor 2A (Homo sapiens), sequence (P28223 whole entry, looked up): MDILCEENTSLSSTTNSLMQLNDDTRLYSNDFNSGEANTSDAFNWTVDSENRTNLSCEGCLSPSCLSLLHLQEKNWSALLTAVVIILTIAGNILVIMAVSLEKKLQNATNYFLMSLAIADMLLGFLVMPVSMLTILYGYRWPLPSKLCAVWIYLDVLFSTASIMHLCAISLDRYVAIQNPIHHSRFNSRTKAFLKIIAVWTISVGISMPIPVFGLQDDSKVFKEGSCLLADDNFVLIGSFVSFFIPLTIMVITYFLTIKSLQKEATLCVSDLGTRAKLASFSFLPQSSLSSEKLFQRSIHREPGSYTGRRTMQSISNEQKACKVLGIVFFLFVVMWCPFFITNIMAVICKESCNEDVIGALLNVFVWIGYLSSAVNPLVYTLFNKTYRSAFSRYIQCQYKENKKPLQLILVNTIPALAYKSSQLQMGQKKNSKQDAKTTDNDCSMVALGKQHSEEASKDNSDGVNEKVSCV
D(2) dopamine receptor (Homo sapiens), sequence (P14416 whole entry, looked up): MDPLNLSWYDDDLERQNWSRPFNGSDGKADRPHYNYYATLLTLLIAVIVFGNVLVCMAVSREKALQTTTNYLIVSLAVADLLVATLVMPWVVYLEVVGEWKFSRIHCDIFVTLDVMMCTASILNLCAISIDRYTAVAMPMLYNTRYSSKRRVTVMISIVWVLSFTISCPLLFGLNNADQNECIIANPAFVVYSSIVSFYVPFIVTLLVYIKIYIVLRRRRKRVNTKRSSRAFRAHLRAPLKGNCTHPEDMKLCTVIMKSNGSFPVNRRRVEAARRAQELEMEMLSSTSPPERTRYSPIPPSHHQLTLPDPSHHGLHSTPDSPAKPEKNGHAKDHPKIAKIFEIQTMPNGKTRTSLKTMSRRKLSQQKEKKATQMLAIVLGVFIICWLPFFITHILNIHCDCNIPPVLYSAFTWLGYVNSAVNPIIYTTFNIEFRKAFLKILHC
KiSS-1 receptor (Homo sapiens), sequence (Q969F8 whole entry, looked up): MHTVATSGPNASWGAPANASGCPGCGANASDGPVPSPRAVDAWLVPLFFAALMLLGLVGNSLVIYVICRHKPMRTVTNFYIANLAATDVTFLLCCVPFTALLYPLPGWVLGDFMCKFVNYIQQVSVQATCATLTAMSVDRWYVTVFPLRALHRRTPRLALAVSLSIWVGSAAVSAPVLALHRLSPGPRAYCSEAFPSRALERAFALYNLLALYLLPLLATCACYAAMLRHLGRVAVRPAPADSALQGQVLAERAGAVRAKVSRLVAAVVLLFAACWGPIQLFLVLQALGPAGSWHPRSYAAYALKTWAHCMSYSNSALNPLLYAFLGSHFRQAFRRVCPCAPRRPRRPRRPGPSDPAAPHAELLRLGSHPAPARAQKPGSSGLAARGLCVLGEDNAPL

Structure (SMILES) | Potency [1] | Potency [2] | Potency [3] | Potency [4] | Potency [5] | Potency [6] | Potency [7] | Potency [8] | Potency [9] | Potency [10] | Potency [11] | Potency [12] | Potency [13] | Potency [14] | Potency [15] | Potency [16] | Potency [17] | Potency [18] | Potency [19] | Potency [20]
CN(C)CCC(c1ccccc1)c1ccccn1 (centres undefined) | inactive | inactive | inactive | inactive | inactive | inactive | inactive | inactive | inactive | inactive | inactive | inactive and 3.26 µM (active) | inactive | inactive | inactive | inactive | inactive | inactive | inactive | 
Nc1ccn([C@H]2CC[C@@H](CO)O2)c(=O)n1 | inactive | inactive | inactive | inactive | inactive | inactive | inactive | inactive | inactive | inactive |  | inactive | inactive | inactive | inactive | inactive | inactive | inactive | inactive | inactive
CCCCC1C(=O)N(c2ccccc2)N(c2ccccc2)C1=O | inactive | inactive | inactive | inactive | inactive | inactive | inactive | inactive | inactive |  |  |  |  | inactive | inactive | inactive | inactive | inactive | inactive | inactive
CCC(=O)OC/C=C/c1ccccc1 | inactive | inactive | inactive | inactive | inactive | inactive | inactive | inactive | inactive | inactive | inactive | inactive | inactive | inactive | inactive | inactive | inactive | inactive | inactive | inactive
COCCOCCOCCO | inactive | inactive | inactive | inactive | inactive | inactive | inactive | inactive | inactive | inactive | inactive |  |  | inactive | inactive | inactive | inactive | inactive | inactive | inactive
Cc1ncc(CO)c(CO)c1O | inactive | inactive | inactive | inactive | inactive | inactive | inactive | inactive | inactive | inactive | inactive | inactive | inactive | inactive | inactive | inactive | inactive | inactive | inactive | inactive
CCOCCOCCO | inactive | inactive | inactive | inactive | inactive | inactive | inactive | inactive | inactive | inactive | inactive | inactive | inactive | inactive | inactive | inactive |  | inactive | inactive | inactive
CCCCCCCCCCCCOC(=O)c1cc(O)c(O)c(O)c1 | inactive | inactive | inactive | inactive | inactive | inactive | 45.8 µM (active) | 40.6 µM (active) |  | inactive | 10.9 µM (active) and inactive | inactive | inactive | inactive | 21.6 µM (active) and 45.2 µM (active) |  | inactive | inactive |  | 40.6 µM (active) and 40.8 µM (active)
CCCCCCCCC/C=C/CC1CC(=O)OC1=O (centres undefined) | inactive | inactive | inactive | inactive | inactive | inactive | inactive | inactive |  |  | inactive | inactive | inactive | inactive | inactive | inactive | inactive | inactive | inactive | inactive
CCOC(=O)C(C)(C)Oc1ccc(Cl)cc1 | inactive | inactive | inactive | inactive | inactive | inactive | inactive | inactive | inactive |  |  |  |  | inactive | inactive | inactive | inactive | inactive | inactive | inactive
C1CNCCN1 | inactive | inactive | inactive | inactive | inactive | inactive | inactive | inactive | inactive | inactive | inactive | 4.86 µM (active) and inactive |  | inactive | inactive | inactive | inactive |  | inactive | inactive
CCOCC(=O)O | inactive | inactive | inactive | inactive | inactive | inactive | inactive | inactive | inactive | inactive | inactive | inactive | inactive | inactive | inactive | inactive | inactive | inactive |  | inactive
CCCCCCCCCCC=CC1CC(=O)OC1=O (centres undefined) | inactive | inactive | inactive | inactive | inactive | inactive | inactive | inactive |  | inactive | inactive | inactive | inactive | inactive |  | inactive |  | inactive | inactive | inactive
CCCCCCCC/C=C\CCCCCCCC(=O)O | inactive | inactive | inactive | inactive | inactive | inactive | inactive | inactive | inactive | inactive | inactive | inactive | inactive | inactive |  | inactive | inactive | inactive |  | inactive
CC(C)(Oc1ccc(C2CC2(Cl)Cl)cc1)C(=O)O (centres undefined) | inactive | inactive | inactive | inactive | inactive | inactive | inactive | inactive | inactive |  |  |  |  | inactive | inactive | inactive | inactive | inactive | inactive | inactive
c1ccc2ccccc2c1 | inactive | inactive | inactive | inactive | inactive | inactive | inactive | inactive | inactive | inactive | inactive | inactive | inactive | inactive | inactive | inactive |  | inactive | inactive | inactive
